Compound activity deposited in PubChem by National Center for Advancing Translational Sciences (NCATS).
KB-V1 MDR tox = KB-V1 MDR subline cytotoxicity; AID 1347076; KB-V1 MDR cells viability, CellTiter-Glo, 72 h; Potency, µM (doses to about 46.1 µM), hits mostly cytotoxic; 400,000 tested, 3.4% active; also: nearly all actives have a fitted effect of over 60% in size
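KB-V1 cells (P-gp-expressing MDR subline of KB-3-1) in phenol-red-free DMEM with 10% FBS were exposed to library compounds over a concentration series for 72 h at 37 degrees C. Viability read by CellTiter-Glo luminescence; concentration-effect curves fitted after normalization.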
KB-3-1 tox = KB-3-1 parental cell cytotoxicity. KB-3-1 viability, CellTiter-Glo ATP luminescence, 72 h. Potency, µM (doses to about 46.1 µM), actives largely listed as cytotoxic. 400,000 tested, 1.4% active. AID 1347075; also: nearly all actives have a fitted effect of over 60% in size
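Viability of parental KB-3-1 cells, measured by CellTiter-Glo luminescence, followed a 72 h incubation at 37 °C with pinned compounds in phenol-red-free DMEM containing 10% FBS.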
HT1080 IDH1KD tx = HT-1080 IDH1 knockdown cell toxicity (counter line) | HT-1080 IDH1 knockdown viability, ATP luminescence, 48 h | Potency, µM (series often up to 46.1 µM), most hits filed as cytotoxic | 360,000 tested, 2% active | AID 686971
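IDH1KD HT-1080 cells, 750/well, RPMI + 5% FBS; compound pinned after 2 h settling; 48 h, 37 °C; CellTiter-Glo luminescence; % activity normalised to DMSO and no-cell wells; curves fitted, classed by r2 and efficacy.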
HT1080NT lethal = kills 2HG-producing HT-1080-NT fibrosarcoma cells | HT-1080-NT fibrosarcoma viability, CellTiter-Glo ATP luminescence, 48 h | Potency, µM (doses to about 46.1 µM), actives largely listed as cytotoxic | 360,000 tested, 1.6% active;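 also: NT is the 2HG producing partner of a matched IDH1 knockdown line; nearly all actives have a fitted effect of over 55% in size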
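Read-out is CellTiter-Glo luminescence after 10 minutes at room temperature, following 48 hours' compound treatment of HT-1080-NT cells (750 cells/well, RPMI, 5% FBS, 37 degrees C).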
TDP1 cell noCPT = qHTS for Inhibitors of human tyrosyl-DNA phosphodiesterase 1 (TDP1): qHTS in cells in absence of CPT. AID 686978, 2013. DT40 Tdp1-/- hTDP1 cells, no CPT, ATP luminescence, 48 h. 420,000 tested, 15% active. Potency, µM (top dose mostly 46.2 µM), hits mostly inhibitors; also: nearly all actives have a fitted effect of over 55% in size
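Stably hTDP1-transfected Tdp1-null chicken DT40 cells were treated with library compounds minus camptothecin and grown for at least 48 hr at 37 °C, after which cellular ATP was quantified by luminescence.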
TDP1 cell CPT = growth inhibition of DT40 Tdp1-/-;hTDP1 cells with camptothecin (screen for TDP1 inhibitors). AID 686979. Potency, µM (top dose mostly 46.2 µM), most hits filed as inhibitors. chicken DT40 Tdp1-/-;hTDP1 cells + 20 nM CPT, ATP luminescence, 48 h. 420,000 tested, 12% active; also: nearly all actives have a fitted effect of over 55% in size
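Cell growth measured by CellTiter-Glo luminescence after a minimum 48 h, 37 C compound exposure with 20 nM CPT in Tdp1-knockout DT40 cells stably expressing hTDP1, seeded 400/well; qHTS titration format.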
A number is an active result; 0 = inactive; ? = inconclusive; - = no result given; [ ] = another dose, or the depositor's remark. Rows were chosen to be rich in hits. Some 19% of all compounds tested hit in one or more screens of this group. Calls follow the shape of the dose curve; as a rule, active = well fitted curve in the direction sought with a large enough effect; inconclusive = small, poorly fitted or top-dose-only effect, or another doubt; inactive = no such curve, though single readings can be large; an effect the other way counts as inactive or inconclusive.

SMILES	KB-V1 MDR tox	KB-3-1 tox	HT1080 IDH1KD tx	HT1080NT lethal	TDP1 cell noCPT	TDP1 cell CPT
CCCCCCN1CCN(C2CN(Cc3cn(Cc4ccc(C)cc4)nn3)S(=O)(=O)C2)CC1 (stereo unspecified)	?	0	23µM	0	26µM	?
C[C@@H](c1ccccc1)N1C[C@@H](COCc2ccccc2)Oc2cc(N3CCC[C@H]3CO)ccc2S1(=O)=O	0	0	0	0	21µM	?
CSc1ncnc2c1ncn2CCCNCc1ccccc1	?	0	0	0	0	0
CCOc1cc(CNc2ncc(-c3ccc(OC)cc3)n2C)ccc1O	?	0	0	0	18µM	?
CN(C)c1ccc(-c2nc(NCc3cccnc3)c3ccccc3n2)cc1	-	-	-	-	4.11µM	3.66µM
COc1ccc(-c2nc3cnc(Oc4cccc(Cl)c4)nc3n(C3CC3)c2=O)cc1	-	-	-	-	0	0
CCOc1ccc(Sc2cc(C(=O)NC(C)CC)c3ccccc3n2)cc1 (stereo unspecified)	0	0	-	-	0	0
CCC(C)c1ccc(O)c(NC(=O)c2cccnc2)c1 (stereo unspecified)	0	0	0	0	?	?
COc1ccc(CNC(=O)c2cnn(-c3nccc(-c4ccco4)n3)c2C)cc1OC	-	-	-	-	0	0[9.04 µM]
COc1ccc2sc(-c3ccccc3OC)c(C#Cc3cncn3C)c2c1	0	0	?	?	?	?
Cc1cccc(C)c1NC(=O)C(C)NCc1cccs1 (stereo unspecified)	0	0	0	0	0	0
Cc1c(C(=O)NCc2ccccc2Cl)sc2nc[nH]c(=O)c12	0	0	-	-	0	0
CCOc1ccc2oc(-c3ccccc3)c(C(N)=O)c2c1	0	0	0	0	0	0
CC(=O)c1ccc(-c2cnc3c(NC=O)cc(-c4cnn(C)c4)cn23)cc1	?	?	?	?	23µM	18µM
Cn1ccc2c(OCC(=O)Nc3ccc(OC(F)(F)F)cc3)cccc2c1=O	-	-	-	-	7.3µM	12µM
CCCCCC1CCC(c2n[nH]c(=S)n2C)CC1 (stereo unspecified)	0	?	0	0	2.9µM	7.3µM
O=C(CSc1nnc(-c2ccc(F)cc2)o1)N1CCCc2ccccc21	0	0	-	-	18µM	?
CCC1CN(CCNC(=O)c2cccc(N3CCCC3=O)c2)Cc2cc(OC)ccc2O1 (stereo unspecified)	-	-	-	-	0	0[9.04 µM]
N#Cc1nc(COc2cccc(Cl)c2)oc1NCc1ccco1	0	0	0	0	18µM	21µM
COc1ccc(NC(=O)CSc2nc3nc(C)c(Cc4ccccc4Cl)c(C)n3n2)cc1OC	0	0	-	-	?	?
COc1ccc(-c2ccc(CN3C(C(C)C)C(=O)N(Cc4cn(CCC5OCCO5)nn4)CCS3(=O)=O)cc2)cc1OC (stereo unspecified)	0	0	0	0	0	0
CCOC(=O)c1sc(NC(=O)CSC(=S)N2CCN(C)CC2)nc1C	0	0	?	?	18µM	26µM
Cc1ccc(-n2cccc2C(=S)N=P(N(C)C)(N(C)C)N(C)C)cc1	3.3µM	8.2µM	8.2µM	?	1.6µM	2.1µM
O=C(CSc1ccc(-c2cccs2)nn1)N1CCCCC1	0	0	0	0	0	0
O=C(CSc1nc2ccccc2c(=O)n1CCC(=O)NC1CCCCC1)Nc1ccccc1Cl	0	0	-	-	0	0
SMILES	KB-V1 MDR tox	KB-3-1 tox	HT1080 IDH1KD tx	HT1080NT lethal	TDP1 cell noCPT	TDP1 cell CPT
COc1cc(OC)cc(C(=O)Nc2ccc(S(=O)(=O)N3CCCCC3c3cccnc3)cc2)c1 (stereo unspecified)	-	-	-	-	26µM	?
CC1CC2(CC(CN(C3CCCCC3)C3CCCCC3)OC2=O)C(=O)O1 (stereo unspecified)	0	0	0	?	0	0
COc1c(C)cc(C(=O)C2CCCN(C(=O)C3=C(C)OCCO3)C2)cc1C (stereo unspecified)	21µM	0	0	0	?	?
c1cncc(-c2nc(NCc3cccs3)c3ccccc3n2)c1	?	0	0	0	?	?
Cc1ccccc1OCC(=O)N/N=C/c1cccc2cccnc12	?	0	?	0	20.6µM	?
CCOc1ccccc1NC(=O)Cn1nnc2sc3c(c2c1=O)CCC(C(C)(C)C)C3 (stereo unspecified)	0	0	-	-	5.2µM	15µM
O=S(=O)(c1ccc(Cl)nc1)N1CCCC1	0	0	0	0	0	0
CCNC(=O)c1ccc(C23CC4CC(CC(C4)C2)C3)o1	0	0	0	0	15µM	?
CCOC(=O)c1c(Nc2cccc(O)c2)nnc(-c2ccccc2)c1-c1ccccc1	0	0	-	-	23µM	?
Cc1ccc(NC(=O)N2CCc3ccccc32)cc1C	0	0	0	0	?	0
CCC1CN(C(=O)Nc2cccc3c2CCCC3)c2ccccc2O1 (stereo unspecified)	-	-	-	-	16µM	?
O=C(NNC(=O)c1ccc2ccccc2c1O)c1ccccc1Cl	0	0	?	0	13µM	?
COc1ccc(F)cc1C(=O)C1CCCN(Cc2cccn2-c2cccnc2)C1 (stereo unspecified)	0	?	0	0	21µM	?
COc1ccc(C(=O)Nc2ccc(S(=O)(=O)N3CCOCC3)cc2)cc1	0	0	0	0	0	0
Cc1ccc(OCCn2cc(C(=O)O)c3ccccc32)cc1	0	0	0	0	0	0
COC(=O)c1c(C)[nH]c(C(=O)CN(C)CC(=O)Nc2cccc(F)c2)c1C	0	0	0	0	15µM	0
CC1CC(C)CN(C(=O)C(C)N2CCN(S(=O)(=O)c3ccc(C(F)(F)F)cc3)CC2)C1 (stereo unspecified)	0	0	0	0	?	?
Cc1ccc2c(c1)[C@H]1[C@H](CO2)[C@H](c2ccccc2)[C@]2(C)C(=O)Nc3ccc(F)cc3C(=O)N12	?	?	5.8µM	?	20.6µM	20.6µM
